Experimental data published in PubChem BioAssay (NCI).
The panel holds about 83,000 compounds, 20% with a hit somewhere; the sample as a whole holds those more often.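 Negative percent growth values reflect cell death: -40 means 40% of the cells present at the start died, and -100 means all died.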 Active and inactive are the calls of the source. Rule for the calls: active = growth percent below 10; inactive = the rest.

Each compound was assayed on BT-549 breast (assay: NCI-60 one-dose screen, 48 h (100 = growth as untreated, 0 = no growth, -100 = all killed)). Conditions: 10 µM unless noted.

SMILES | growth
O=C(CCSc1nnc2n(Cc3ccccc3)c(=O)c3c4c(sc3n12)CCCC4)N1CCN(c2ccccc2)CC1 | 99.5% (inactive)
Cc1nc2c(c(=O)[nH]1)C(c1ccccc1)c1ccc3ccccc3c1O2 (stereo not drawn) | 34.1% (inactive)
CC(=O)OC(c1ccccc1)C1CCOC1=O (stereo not drawn) | 120% (inactive)
COc1cccc(/C=C/C(=O)c2cc3c(N)c(C(=O)Nc4cccc5ccccc45)sc3nc2C)c1 | 19.3% (inactive)
Cc1cc2c(cc1C)N(C(=O)CCl)CC(=O)N2 | 18.9% (inactive)
CC1(C)OB(O)c2cc(-c3nc4ccc5[nH]ncc5c4c4c3CCCC4)ccc21 | 74.9% (inactive)
CCN1C(=O)N(CC)C2C1NN=c1s/c(=C\c3ccc(C(F)(F)F)cc3)c(=O)n12 (stereo not drawn) | 9.68% (active)
COCCn1cc(-c2csc(-c3c[nH]c4ccc(Br)cc34)n2)c2cccnc21 | 22.6% (inactive)
O=C1/C=C/[C@@H](O)[C@@H]2C[C@@H](O)C[C@H]2/C=C/CCC[C@H](CCO)O1 | 8.06% (active)
O=C(/C=C(O)/C=C/c1cccc2[nH]ccc12)/C=C/c1cccc2[nH]ccc12 | 76.4% (inactive)
CCn1c(-c2cc3c([nH]c4ccccc43)c(-c3cccc(O)c3)n2)n[nH]c1=S | 26.7% (inactive)
CC1=C(C(=O)Nc2nc(-c3ccc(Cl)cc3)cs2)[C@H](c2ccc(O)cc2)NC(=O)N1 | 90.4% (inactive)
CCCCCCCCCCCCCCCCCC1=NC(C)(C)CN1CC(C)O (stereo not drawn) | 101% (inactive)
CCCCCCCC/C=C\CCCCCCCCOc1ccc(CC(=O)NCC[N+]2(C)CCOCC2)cc1 | 78.1% (inactive)
CNC(=O)c1ccccc1Nc1nc(Nc2cc(OC)c(OC)c(OC)c2)ncc1Br | -93.5% (active)
O=C(Nc1ccc(Br)cc1)C1=NCCCCN1 | 87.5% (inactive)
N#Cc1nc(-c2ccccc2)oc1S(=O)(=O)N1CCN(c2ccc(F)cc2)CC1 | 59.7% (inactive)
C=Cc1cnc(Nc2ccc(OC)cc2)nc1NCCCNC(=O)C1CCC1 | 26.4% (inactive)
CN1CCN(Cc2ccc(NC(=O)c3cncc(C#Cc4cnc(N)c5ncccc45)c3)cc2C(F)(F)F)CC1 | 34.1% (inactive)
CN1CCN(Cc2ccc(NC(=O)c3cncc(C#Cc4cnc(N)c5ccc(F)cc45)c3)cc2C(F)(F)F)CC1 | 42% (inactive)

SMILES | growth
O=C1Nc2ccccc2/C1=C\c1c[nH]c2ccc(Br)cc12 | 116% (inactive)
NC(=O)c1c(NC(=O)c2cccs2)sc2c1CCC(=O)C2 | 8.21% (active)
O=c1nc(-c2ccccc2)c2cc(-c3ccc(C(F)(F)F)nc3)ccc2[nH]1 | 99.3% (inactive)
O=C1C(Nc2ccccn2)=C(I)C(=O)c2ncccc21 | -68.5% (active)
Cc1ccc(-c2csc(NC(=O)c3ccccc3CN3C(=O)c4ccccc4C3=O)n2)cc1 | 91.4% (inactive)
COC(=O)CC[C@@H]1O[C@@H](c2ccc(F)cc2)[C@@H](O)[C@H]1O | 105% (inactive)
O=c1cc(-c2ccccc2)[nH]c2ncc(-c3ccc(F)cc3)n12 | 64.1% (inactive)
Oc1c(CN2CCOCC2)cc(COCc2ccccc2)c2cccnc12 | 36.4% (inactive)
CCS/C(Nc1ccccc1)=C(\C#N)C(=O)Nc1ccc(OC)cc1 | 40.5% (inactive)
COc1cc(NC(=O)c2cncnc2Nc2ccc3c(ccn3Cc3ccccn3)c2)cc(OC)c1 | 34.9% (inactive)
OCCNCCNC(Cc1ccc(Cl)cc1)c1ccccc1 (stereo not drawn) | 79.7% (inactive)
N#Cc1cccc(C2C3=C(COC3=O)N(CCO)c3cc4c(cc32)OCO4)c1 (stereo not drawn) | 38.7% (inactive)
CN(Cc1ccccc1)c1nc(Cl)c(C2CC(c3ccccc3)=NN2c2ccccc2)s1 (stereo not drawn) | 118% (inactive)
C=C1C(=O)O[C@H]2[C@H]1CC/C(CNC(=O)c1c[nH]c3ccc(F)cc13)=C\CC[C@@]1(C)O[C@@H]21 | 13% (inactive)
COc1cc(/C=N/Nc2ccc(Br)cc2)cc(OC)c1OC | 95.1% (inactive)
CCOC(=O)c1c(C)nc2c(c1N)/C(=C/c1ccc(OC)cc1)C(=O)N2Cc1ccccc1 | 63.6% (inactive)
Cn1c(=O)c2[nH]c(SCC(=O)Nc3ccc(C(=O)/C=C/c4ccccc4Cl)cc3)nc2n(C)c1=O | 83.3% (inactive)
CCN(CC)CCCOc1ccc2ncnc(Nc3ccc(Oc4cccc(C(F)(F)F)c4)c(Cl)c3)c2c1 | 81.4% (inactive)
Nc1nc(N)c2c(n1)NC(c1ccc(Cl)cc1)C1CCc3ccccc3C1=N2 (stereo not drawn) | 83.2% (inactive)

These compounds were tested on MDA-MB-435 melanoma in the same assay as above. Conditions: 10 µM unless noted.

SMILES | growth
O=C(CCSc1nnc2n(Cc3ccccc3)c(=O)c3c4c(sc3n12)CCCC4)N1CCN(c2ccccc2)CC1 | 91.2% (inactive)
Cc1nc2c(c(=O)[nH]1)C(c1ccccc1)c1ccc3ccccc3c1O2 (stereo not drawn) | -16.2% (active)
CC(=O)OC(c1ccccc1)C1CCOC1=O (stereo not drawn) | 96.3% (inactive)
COc1cccc(/C=C/C(=O)c2cc3c(N)c(C(=O)Nc4cccc5ccccc45)sc3nc2C)c1 | -50.7% (active)
Cc1cc2c(cc1C)N(C(=O)CCl)CC(=O)N2 | 54.9% (inactive)
CC1(C)OB(O)c2cc(-c3nc4ccc5[nH]ncc5c4c4c3CCCC4)ccc21 | 48.8% (inactive)
CCN1C(=O)N(CC)C2C1NN=c1s/c(=C\c3ccc(C(F)(F)F)cc3)c(=O)n12 (stereo not drawn) | -26.5% (active)
COCCn1cc(-c2csc(-c3c[nH]c4ccc(Br)cc34)n2)c2cccnc21 | 29% (inactive)
O=C1/C=C/[C@@H](O)[C@@H]2C[C@@H](O)C[C@H]2/C=C/CCC[C@H](CCO)O1 | 9.98% (active)
O=C(/C=C(O)/C=C/c1cccc2[nH]ccc12)/C=C/c1cccc2[nH]ccc12 | -2.09% (active)
CCn1c(-c2cc3c([nH]c4ccccc43)c(-c3cccc(O)c3)n2)n[nH]c1=S | -24.2% (active)
CC1=C(C(=O)Nc2nc(-c3ccc(Cl)cc3)cs2)[C@H](c2ccc(O)cc2)NC(=O)N1 | 101% (inactive)
CCCCCCCCCCCCCCCCCC1=NC(C)(C)CN1CC(C)O (stereo not drawn) | 50.9% (inactive)
CCCCCCCC/C=C\CCCCCCCCOc1ccc(CC(=O)NCC[N+]2(C)CCOCC2)cc1 | 89.1% (inactive)
CNC(=O)c1ccccc1Nc1nc(Nc2cc(OC)c(OC)c(OC)c2)ncc1Br | 6.45% (active)
O=C(Nc1ccc(Br)cc1)C1=NCCCCN1 | 75.3% (inactive)
N#Cc1nc(-c2ccccc2)oc1S(=O)(=O)N1CCN(c2ccc(F)cc2)CC1 | 67.5% (inactive)
C=Cc1cnc(Nc2ccc(OC)cc2)nc1NCCCNC(=O)C1CCC1 | 70.3% (inactive)
CN1CCN(Cc2ccc(NC(=O)c3cncc(C#Cc4cnc(N)c5ncccc45)c3)cc2C(F)(F)F)CC1 | -64.7% (active)
CN1CCN(Cc2ccc(NC(=O)c3cncc(C#Cc4cnc(N)c5ccc(F)cc45)c3)cc2C(F)(F)F)CC1 | 19.3% (inactive)

SMILES | growth
O=C1Nc2ccccc2/C1=C\c1c[nH]c2ccc(Br)cc12 | 69% (inactive)
NC(=O)c1c(NC(=O)c2cccs2)sc2c1CCC(=O)C2 | 43.7% (inactive)
O=c1nc(-c2ccccc2)c2cc(-c3ccc(C(F)(F)F)nc3)ccc2[nH]1 | 104% (inactive)
O=C1C(Nc2ccccn2)=C(I)C(=O)c2ncccc21 | -82.2% (active)
Cc1ccc(-c2csc(NC(=O)c3ccccc3CN3C(=O)c4ccccc4C3=O)n2)cc1 | 95.3% (inactive)
COC(=O)CC[C@@H]1O[C@@H](c2ccc(F)cc2)[C@@H](O)[C@H]1O | 98.4% (inactive)
O=c1cc(-c2ccccc2)[nH]c2ncc(-c3ccc(F)cc3)n12 | -12% (active)
Oc1c(CN2CCOCC2)cc(COCc2ccccc2)c2cccnc12 | 46.8% (inactive)
CCS/C(Nc1ccccc1)=C(\C#N)C(=O)Nc1ccc(OC)cc1 | -47.9% (active)
COc1cc(NC(=O)c2cncnc2Nc2ccc3c(ccn3Cc3ccccn3)c2)cc(OC)c1 | -6.69% (active)
OCCNCCNC(Cc1ccc(Cl)cc1)c1ccccc1 (stereo not drawn) | 98.6% (inactive)
N#Cc1cccc(C2C3=C(COC3=O)N(CCO)c3cc4c(cc32)OCO4)c1 (stereo not drawn) | 0.432% (active)
CN(Cc1ccccc1)c1nc(Cl)c(C2CC(c3ccccc3)=NN2c2ccccc2)s1 (stereo not drawn) | 98% (inactive)
C=C1C(=O)O[C@H]2[C@H]1CC/C(CNC(=O)c1c[nH]c3ccc(F)cc13)=C\CC[C@@]1(C)O[C@@H]21 | 3.64% (active)
COc1cc(/C=N/Nc2ccc(Br)cc2)cc(OC)c1OC | 39.5% (inactive)
CCOC(=O)c1c(C)nc2c(c1N)/C(=C/c1ccc(OC)cc1)C(=O)N2Cc1ccccc1 | 63.4% (inactive)
Cn1c(=O)c2[nH]c(SCC(=O)Nc3ccc(C(=O)/C=C/c4ccccc4Cl)cc3)nc2n(C)c1=O | 92% (inactive)
CCN(CC)CCCOc1ccc2ncnc(Nc3ccc(Oc4cccc(C(F)(F)F)c4)c(Cl)c3)c2c1 | -85.7% (active)
Nc1nc(N)c2c(n1)NC(c1ccc(Cl)cc1)C1CCc3ccccc3C1=N2 (stereo not drawn) | 44.2% (inactive)
